The target of assay [1] is T1, Serine/threonine-protein kinase Nek9 (Homo sapiens) (UniProt Q8TD19).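 Note: each value is a mean percent inhibition of NEK9.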
T1 sequence (whole entry): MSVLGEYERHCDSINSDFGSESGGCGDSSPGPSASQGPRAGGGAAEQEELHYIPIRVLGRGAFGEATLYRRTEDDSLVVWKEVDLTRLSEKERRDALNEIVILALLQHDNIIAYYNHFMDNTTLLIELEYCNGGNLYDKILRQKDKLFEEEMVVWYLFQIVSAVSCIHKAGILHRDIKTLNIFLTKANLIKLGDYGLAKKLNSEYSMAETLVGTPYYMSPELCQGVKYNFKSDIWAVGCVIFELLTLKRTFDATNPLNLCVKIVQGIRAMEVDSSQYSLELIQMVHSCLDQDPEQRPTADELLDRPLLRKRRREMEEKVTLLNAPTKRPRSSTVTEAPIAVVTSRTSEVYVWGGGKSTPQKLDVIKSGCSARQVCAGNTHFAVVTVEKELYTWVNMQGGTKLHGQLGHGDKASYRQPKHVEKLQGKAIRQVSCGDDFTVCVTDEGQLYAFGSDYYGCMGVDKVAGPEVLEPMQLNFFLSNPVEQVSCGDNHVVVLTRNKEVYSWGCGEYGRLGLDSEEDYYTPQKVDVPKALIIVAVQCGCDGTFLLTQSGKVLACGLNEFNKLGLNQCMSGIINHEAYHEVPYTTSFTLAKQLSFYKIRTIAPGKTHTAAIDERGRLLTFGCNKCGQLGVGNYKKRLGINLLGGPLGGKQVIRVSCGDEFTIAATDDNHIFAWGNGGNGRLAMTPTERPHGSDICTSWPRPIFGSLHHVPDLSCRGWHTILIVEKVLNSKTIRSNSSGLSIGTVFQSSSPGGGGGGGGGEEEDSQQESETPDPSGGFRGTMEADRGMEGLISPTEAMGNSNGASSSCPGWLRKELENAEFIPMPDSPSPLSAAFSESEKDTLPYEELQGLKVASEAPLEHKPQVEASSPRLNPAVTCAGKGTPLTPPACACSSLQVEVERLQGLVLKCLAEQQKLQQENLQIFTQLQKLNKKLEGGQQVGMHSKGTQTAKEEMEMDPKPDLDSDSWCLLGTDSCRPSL
The following applies: at 1 µM.

In assay [2] the target is Serine/threonine-protein kinase PLK1 (Homo sapiens) (UniProt P53350). The following applies: at 0.1 µM.
Assay [3] shares this target. The following applies: at 1 µM.
Assay [4] addresses T2, Dual specificity protein kinase TTK (Homo sapiens) (UniProt P33981).
T2 sequence (whole entry): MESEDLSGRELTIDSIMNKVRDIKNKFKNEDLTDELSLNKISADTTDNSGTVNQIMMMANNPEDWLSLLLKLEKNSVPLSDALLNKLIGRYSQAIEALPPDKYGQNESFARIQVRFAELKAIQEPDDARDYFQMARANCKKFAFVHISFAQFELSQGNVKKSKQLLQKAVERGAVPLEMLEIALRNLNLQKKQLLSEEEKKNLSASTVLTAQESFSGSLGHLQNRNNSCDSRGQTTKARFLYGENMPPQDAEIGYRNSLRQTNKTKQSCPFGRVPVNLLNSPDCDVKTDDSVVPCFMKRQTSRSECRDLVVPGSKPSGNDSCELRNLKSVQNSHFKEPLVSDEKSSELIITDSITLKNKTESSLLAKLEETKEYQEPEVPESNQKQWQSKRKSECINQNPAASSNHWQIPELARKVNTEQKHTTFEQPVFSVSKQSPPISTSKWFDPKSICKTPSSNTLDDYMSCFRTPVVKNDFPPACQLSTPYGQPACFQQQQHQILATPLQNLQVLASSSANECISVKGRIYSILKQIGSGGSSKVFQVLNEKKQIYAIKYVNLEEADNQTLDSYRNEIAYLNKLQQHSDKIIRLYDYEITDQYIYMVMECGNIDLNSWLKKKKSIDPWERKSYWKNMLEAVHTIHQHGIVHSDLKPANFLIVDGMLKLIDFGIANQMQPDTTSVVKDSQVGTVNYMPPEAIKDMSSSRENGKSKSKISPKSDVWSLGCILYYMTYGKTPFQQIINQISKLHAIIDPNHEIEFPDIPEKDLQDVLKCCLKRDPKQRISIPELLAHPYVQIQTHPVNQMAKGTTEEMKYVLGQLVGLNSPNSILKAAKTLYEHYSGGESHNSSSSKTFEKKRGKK
The following applies: at 0.1 µM.

The test system of assay [5] is T3, Receptor-type tyrosine-protein kinase FLT3 (Homo sapiens), P36888 [D835Y].
T3 sequence (whole entry): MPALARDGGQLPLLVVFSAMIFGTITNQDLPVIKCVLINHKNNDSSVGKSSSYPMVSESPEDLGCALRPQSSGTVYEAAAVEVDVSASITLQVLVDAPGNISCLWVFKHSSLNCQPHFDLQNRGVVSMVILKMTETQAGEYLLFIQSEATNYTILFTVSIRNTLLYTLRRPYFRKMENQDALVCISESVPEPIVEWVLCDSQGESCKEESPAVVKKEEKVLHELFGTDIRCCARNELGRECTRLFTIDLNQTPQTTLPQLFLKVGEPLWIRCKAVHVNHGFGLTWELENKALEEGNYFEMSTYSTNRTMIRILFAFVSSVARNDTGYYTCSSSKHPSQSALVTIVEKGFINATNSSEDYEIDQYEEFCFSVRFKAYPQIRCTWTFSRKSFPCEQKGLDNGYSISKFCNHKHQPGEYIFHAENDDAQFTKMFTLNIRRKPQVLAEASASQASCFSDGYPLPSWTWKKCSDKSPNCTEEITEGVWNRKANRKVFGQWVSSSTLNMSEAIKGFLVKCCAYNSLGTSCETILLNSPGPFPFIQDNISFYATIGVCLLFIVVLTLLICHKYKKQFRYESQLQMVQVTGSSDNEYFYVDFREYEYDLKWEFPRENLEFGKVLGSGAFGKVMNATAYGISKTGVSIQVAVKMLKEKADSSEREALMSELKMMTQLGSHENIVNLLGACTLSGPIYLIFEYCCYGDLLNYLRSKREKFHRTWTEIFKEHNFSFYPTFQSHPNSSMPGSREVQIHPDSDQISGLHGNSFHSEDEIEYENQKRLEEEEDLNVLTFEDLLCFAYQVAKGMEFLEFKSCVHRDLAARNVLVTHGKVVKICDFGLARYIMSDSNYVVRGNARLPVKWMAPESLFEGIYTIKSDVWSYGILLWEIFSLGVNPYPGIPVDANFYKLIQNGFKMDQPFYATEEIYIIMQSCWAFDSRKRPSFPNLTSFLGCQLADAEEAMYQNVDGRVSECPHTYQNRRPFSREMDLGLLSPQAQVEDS
The settings on record: at 1 µM.

For assay [6], the target named is Vascular endothelial growth factor receptor 3 (Homo sapiens) (UniProt P35916). The settings on record: at 0.1 µM.
The target is the same in assay [7]. The settings on record: at 1 µM.
The target in assay [8] is Macrophage colony-stimulating factor 1 receptor (Homo sapiens) (UniProt P07333). The following applies: at 0.1 µM.
The target is the same in assay [9]. The settings on record: at 1 µM.
Assay [10] deals with Tyrosine-protein kinase Fyn (Homo sapiens) (UniProt P06241). The following applies: at 0.1 µM.
Assay [11] shares this target. The following applies: at 1 µM.
Assay [12] concerns the target Tyrosine-protein kinase HCK (Homo sapiens) (UniProt P08631). The following applies: at 0.1 µM.
Assay [13] has the same target. The following applies: at 1 µM.
The target of assay [14] is Insulin-like growth factor 1 receptor (Homo sapiens) (UniProt P08069). The following applies: at 0.1 µM.
Assay [15] shares this target. The settings on record: at 1 µM.
In assay [16] the target is Insulin receptor (Homo sapiens) (UniProt P06213). The settings on record: at 0.1 µM.
Assay [17] shares this target. The settings on record: at 1 µM.
For assay [18], the target named is Insulin receptor-related protein (Homo sapiens) (UniProt P14616). The settings on record: at 0.1 µM.
Assay [19] shares this target. The settings on record: at 1 µM.
Assay [20] deals with T4, Tyrosine-protein kinase ITK/TSK (Homo sapiens) (UniProt Q08881).
T4 sequence (whole entry): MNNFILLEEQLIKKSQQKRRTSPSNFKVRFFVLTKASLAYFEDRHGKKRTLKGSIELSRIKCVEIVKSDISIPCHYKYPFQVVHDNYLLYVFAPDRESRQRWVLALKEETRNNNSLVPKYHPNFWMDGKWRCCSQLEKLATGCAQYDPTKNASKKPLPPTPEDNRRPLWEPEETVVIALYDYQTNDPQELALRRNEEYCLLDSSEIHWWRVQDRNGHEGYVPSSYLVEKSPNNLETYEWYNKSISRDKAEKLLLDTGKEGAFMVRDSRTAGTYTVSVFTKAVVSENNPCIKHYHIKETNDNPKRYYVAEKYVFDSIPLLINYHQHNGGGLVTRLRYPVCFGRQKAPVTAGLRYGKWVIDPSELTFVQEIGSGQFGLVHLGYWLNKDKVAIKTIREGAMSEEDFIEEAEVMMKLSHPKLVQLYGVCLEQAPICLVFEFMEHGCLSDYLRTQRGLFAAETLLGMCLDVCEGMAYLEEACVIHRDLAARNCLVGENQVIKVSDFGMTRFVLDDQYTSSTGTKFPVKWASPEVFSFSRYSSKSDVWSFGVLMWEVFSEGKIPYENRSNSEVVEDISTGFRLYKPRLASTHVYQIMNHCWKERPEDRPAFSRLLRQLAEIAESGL
The settings on record: at 0.1 µM.

Sequence of Serine/threonine-protein kinase PLK1 (Homo sapiens) (P53350 whole entry): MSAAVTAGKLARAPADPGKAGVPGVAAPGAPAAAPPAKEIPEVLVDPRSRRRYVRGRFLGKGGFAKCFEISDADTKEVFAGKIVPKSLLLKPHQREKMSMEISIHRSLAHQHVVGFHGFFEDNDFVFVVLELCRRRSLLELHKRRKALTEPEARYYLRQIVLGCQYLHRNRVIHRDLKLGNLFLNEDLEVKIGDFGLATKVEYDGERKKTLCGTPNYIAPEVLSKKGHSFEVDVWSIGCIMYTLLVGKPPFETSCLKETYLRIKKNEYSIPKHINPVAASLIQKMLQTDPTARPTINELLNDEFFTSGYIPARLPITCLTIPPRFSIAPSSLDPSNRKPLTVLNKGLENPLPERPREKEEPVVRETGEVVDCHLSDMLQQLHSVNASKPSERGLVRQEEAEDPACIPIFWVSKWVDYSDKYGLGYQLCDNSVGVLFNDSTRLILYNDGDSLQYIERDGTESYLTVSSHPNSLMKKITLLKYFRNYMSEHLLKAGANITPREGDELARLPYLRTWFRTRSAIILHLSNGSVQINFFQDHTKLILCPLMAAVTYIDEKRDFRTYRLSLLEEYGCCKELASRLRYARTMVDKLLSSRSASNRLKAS
Sequence of Insulin receptor-related protein (Homo sapiens) (P14616 27-742 limits assumed): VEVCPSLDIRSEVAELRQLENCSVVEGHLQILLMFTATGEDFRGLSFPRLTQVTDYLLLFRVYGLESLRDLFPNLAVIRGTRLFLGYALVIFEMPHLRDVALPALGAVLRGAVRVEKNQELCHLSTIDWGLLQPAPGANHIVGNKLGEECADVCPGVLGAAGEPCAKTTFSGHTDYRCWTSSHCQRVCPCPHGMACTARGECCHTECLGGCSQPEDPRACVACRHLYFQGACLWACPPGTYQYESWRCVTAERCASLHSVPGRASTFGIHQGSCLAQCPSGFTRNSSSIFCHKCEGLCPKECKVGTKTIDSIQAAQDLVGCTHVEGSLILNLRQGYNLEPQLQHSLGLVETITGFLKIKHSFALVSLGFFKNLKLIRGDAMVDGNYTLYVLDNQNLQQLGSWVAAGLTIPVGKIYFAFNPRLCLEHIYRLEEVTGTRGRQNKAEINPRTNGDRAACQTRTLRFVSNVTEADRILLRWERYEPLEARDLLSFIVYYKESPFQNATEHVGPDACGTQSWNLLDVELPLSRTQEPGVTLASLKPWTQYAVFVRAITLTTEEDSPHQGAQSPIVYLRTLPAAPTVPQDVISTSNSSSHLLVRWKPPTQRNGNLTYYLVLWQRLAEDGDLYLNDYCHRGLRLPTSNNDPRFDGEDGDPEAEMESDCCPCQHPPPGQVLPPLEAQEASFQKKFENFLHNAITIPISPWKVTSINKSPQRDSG
Sequence of Insulin receptor-related protein (Homo sapiens) (P14616 747-1297 limits assumed): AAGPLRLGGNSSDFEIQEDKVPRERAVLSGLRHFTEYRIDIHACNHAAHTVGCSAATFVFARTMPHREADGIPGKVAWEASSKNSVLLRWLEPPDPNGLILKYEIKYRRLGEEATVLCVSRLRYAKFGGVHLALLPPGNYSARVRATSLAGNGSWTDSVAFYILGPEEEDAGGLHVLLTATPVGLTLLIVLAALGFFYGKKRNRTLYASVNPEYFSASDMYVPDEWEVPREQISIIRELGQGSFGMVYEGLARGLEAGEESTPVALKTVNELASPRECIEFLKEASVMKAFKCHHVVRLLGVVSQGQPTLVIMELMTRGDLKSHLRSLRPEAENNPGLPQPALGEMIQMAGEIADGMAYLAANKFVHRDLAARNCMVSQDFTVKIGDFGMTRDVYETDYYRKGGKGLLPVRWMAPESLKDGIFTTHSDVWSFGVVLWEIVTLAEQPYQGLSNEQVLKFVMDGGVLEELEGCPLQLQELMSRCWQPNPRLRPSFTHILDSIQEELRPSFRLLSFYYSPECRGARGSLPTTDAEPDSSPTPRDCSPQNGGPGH
Sequence of Insulin-like growth factor 1 receptor (Homo sapiens) (P08069 31-736 limits assumed): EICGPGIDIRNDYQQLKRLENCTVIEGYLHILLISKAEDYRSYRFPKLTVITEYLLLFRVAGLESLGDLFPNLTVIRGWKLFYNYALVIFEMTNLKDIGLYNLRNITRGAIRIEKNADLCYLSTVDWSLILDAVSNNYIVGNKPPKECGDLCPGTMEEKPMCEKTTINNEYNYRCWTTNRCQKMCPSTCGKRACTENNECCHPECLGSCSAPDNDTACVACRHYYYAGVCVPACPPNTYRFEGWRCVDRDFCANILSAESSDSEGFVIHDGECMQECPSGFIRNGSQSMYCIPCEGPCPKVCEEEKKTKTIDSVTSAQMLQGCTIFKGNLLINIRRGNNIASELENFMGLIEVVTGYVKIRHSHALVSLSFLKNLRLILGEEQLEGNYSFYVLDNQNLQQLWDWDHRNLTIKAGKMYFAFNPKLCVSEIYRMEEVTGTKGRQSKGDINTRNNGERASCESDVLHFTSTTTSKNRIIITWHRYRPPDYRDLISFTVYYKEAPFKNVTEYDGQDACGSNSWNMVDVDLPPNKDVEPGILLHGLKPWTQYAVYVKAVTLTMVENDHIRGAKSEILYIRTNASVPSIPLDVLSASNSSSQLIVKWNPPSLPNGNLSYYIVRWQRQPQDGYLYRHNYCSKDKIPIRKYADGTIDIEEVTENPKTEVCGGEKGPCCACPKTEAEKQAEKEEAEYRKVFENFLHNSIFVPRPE
Sequence of Insulin-like growth factor 1 receptor (Homo sapiens) (P08069 741-1367 limits assumed): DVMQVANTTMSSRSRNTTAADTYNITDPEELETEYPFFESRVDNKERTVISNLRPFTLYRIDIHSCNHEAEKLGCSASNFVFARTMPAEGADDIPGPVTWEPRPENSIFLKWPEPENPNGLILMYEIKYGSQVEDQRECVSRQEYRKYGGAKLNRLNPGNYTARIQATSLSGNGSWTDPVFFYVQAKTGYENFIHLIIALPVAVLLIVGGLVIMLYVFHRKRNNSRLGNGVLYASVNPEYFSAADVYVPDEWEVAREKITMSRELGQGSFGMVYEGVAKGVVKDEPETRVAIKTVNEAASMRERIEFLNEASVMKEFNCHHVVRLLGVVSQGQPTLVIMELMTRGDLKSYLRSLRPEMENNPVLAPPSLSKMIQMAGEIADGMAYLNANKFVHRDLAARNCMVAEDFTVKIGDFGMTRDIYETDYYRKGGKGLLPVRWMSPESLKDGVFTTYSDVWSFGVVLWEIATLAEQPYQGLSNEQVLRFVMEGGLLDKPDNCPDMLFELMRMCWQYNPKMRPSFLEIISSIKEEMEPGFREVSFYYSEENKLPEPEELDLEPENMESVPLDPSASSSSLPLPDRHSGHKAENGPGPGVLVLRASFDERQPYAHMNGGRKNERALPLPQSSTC
Sequence of Tyrosine-protein kinase Fyn (Homo sapiens) (P06241 2-537 limits assumed): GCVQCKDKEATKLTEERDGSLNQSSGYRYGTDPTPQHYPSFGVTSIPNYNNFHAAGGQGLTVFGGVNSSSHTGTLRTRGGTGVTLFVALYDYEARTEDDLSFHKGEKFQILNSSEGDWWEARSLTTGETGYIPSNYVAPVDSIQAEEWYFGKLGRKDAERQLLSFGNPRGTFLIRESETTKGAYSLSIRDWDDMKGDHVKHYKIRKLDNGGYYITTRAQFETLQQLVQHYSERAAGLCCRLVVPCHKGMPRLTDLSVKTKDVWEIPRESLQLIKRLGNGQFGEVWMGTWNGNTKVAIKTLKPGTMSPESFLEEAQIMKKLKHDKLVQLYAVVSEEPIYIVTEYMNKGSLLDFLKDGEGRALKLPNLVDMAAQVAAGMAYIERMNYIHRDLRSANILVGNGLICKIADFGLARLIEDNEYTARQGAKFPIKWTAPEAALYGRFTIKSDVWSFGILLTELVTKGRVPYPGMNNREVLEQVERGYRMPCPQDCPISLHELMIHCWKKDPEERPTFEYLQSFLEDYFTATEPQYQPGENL
Sequence of Macrophage colony-stimulating factor 1 receptor (Homo sapiens) (P07333 whole entry): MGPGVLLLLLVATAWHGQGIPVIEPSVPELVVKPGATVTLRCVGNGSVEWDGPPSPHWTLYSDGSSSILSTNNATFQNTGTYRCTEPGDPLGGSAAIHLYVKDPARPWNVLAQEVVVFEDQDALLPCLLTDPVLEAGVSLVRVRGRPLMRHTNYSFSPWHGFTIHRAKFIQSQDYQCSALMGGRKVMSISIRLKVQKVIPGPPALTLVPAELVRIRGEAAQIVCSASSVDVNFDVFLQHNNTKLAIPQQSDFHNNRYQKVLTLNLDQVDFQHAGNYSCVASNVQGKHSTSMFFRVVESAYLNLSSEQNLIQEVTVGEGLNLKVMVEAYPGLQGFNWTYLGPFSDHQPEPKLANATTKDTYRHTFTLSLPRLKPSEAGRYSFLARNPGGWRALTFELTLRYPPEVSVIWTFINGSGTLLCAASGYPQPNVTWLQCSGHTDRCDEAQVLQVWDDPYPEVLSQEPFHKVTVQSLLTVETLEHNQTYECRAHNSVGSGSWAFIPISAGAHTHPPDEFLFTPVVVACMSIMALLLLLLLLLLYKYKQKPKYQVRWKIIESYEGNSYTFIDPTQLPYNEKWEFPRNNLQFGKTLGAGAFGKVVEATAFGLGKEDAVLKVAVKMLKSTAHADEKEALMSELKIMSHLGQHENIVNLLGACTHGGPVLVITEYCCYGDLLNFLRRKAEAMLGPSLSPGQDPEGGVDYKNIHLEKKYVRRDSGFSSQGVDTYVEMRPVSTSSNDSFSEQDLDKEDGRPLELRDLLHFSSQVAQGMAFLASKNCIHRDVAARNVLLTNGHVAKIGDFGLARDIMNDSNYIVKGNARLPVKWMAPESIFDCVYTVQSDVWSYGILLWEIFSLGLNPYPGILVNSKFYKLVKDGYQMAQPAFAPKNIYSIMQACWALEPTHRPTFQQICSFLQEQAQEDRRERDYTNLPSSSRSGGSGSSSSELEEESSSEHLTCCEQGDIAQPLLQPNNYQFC

Broadly, the inhibition is the change of the read-out against control, counted positive when it falls. Consider `Cc1cc(-c2ccco2)cc(C)c1/C=C/c1cncc(-c2nn[nH]n2)c1`, for which the inhibition was 1.42% in [1]; 1.22% in assay [2]; 0.57% in assay [3]; 4.5% in assay [4]; -2.85% in assay [5]; 1.37% in assay [6]. Also, the inhibition in assay [7] was 2.25%; in assay [8], -0.94%; in [9] it was 2.32%; in [10] it was 1.3%; in [11] it was 1.98%; in [12], 1.62%. Moreover, the inhibition was 3.34% in assay [13]; -1.5% in [14]; 1.06% in assay [15]; 0.61% in assay [16]; 0.42% in [17]; 1.36% in [18]. In addition, the inhibition in assay [19] was -0.21%; in assay [20] it was -0.49%.
On to `CCn1c(-c2nonc2N)nc2c(C#CC(C)(C)O)nc(O[C@@H](CN)c3ccccc3)cc21`, for which the inhibition is -1.03% in assay [1]; 0.95% in [2]; 0.24% in [3]; 3.8% in assay [4]; 2.22% in assay [5]; 58.4% in assay [6]. The inhibition in assay [7] was found to be 93.8%; in [8], 0.67%; in [9], 1.9%; in [10], 3.24%; in [11] it was 25%; in assay [12], 0.41%. For the same compound, the inhibition in assay [13] is 14.1%; in assay [14] it was -2.18%; in assay [15], -0.35%; in [16], 1.17%; in assay [17], 1.91%; in [18], -1.87%. The inhibition is -2.16% in assay [19] and 0.11% in assay [20].
For `COc1cccc(-n2ncc3c(N/N=C/c4ccncc4)ncnc32)c1`, the inhibition in assay [1] was 6.71%; in [2], 2.19%; in assay [3], 3.32%; in [4], 8.59%; in assay [5], 52.1%; in [6], 9.86%. Besides, the inhibition is 38.4% in assay [7]; 6.17% in assay [8]; 30.2% in assay [9]; 26.5% in assay [10]; 73.8% in assay [11]; 15.7% in assay [12]. For the same compound, the inhibition amounted to 59.2% in assay [13]; 4.62% in [14]; 4.88% in assay [15]; 6.46% in [16]; 7.36% in assay [17]; 1.64% in [18]. For the same compound, the inhibition was found to be 5.33% in assay [19] and 1.63% in [20].

The record behind these values is ChEMBL document CHEMBL1961873, “Compounds: GSK PKIS; Assays: Nanosyn kinase panel” (2012).
